According to PubChem BioAssay (Tox21):
Where “and” joins values, the source holds several entries; their conditions need not be identical. Identical values can stand only once. Calls of active or inactive are those of the source. A call without a number means that no potency is given here. Calls come from the whole dose curve.

molecular target: Gonadotropin-releasing hormone receptor (Homo sapiens) (UniProt P30968); experiment: Human gonadotropin-releasing hormone receptor (GnRHR) small molecule agonists, calcium flux assay in GnRHR-HEK293 cells (AID 1920063); settings: calcium flux fluorescence, agonist mode; series mostly up to 57.6 µM; note: nearly all actives have a fitted effect of over 35% in size
Source text: National Center for Advancing Translational Sciences [NCATS]
Division of Preclinical Innovation [DPI]
U.S. Environmental Protection Agency [EPA]
National Institutes of Environmental Health Sciences [NIEHS]
National Toxicology Program [NTP]
U.S. Food and Drug Administration [FDA]
Gonadotropin-releasing hormone receptor (GnRHR) is a G-protein-coupled receptor (GPCR) and acts (through phospholipase C) to increase intracellular inositol trisphosphate and then release intracellular calcium stores. Cell-based GnRHR-Hek293 calcium influx assay is using HEK293 cells that have been genetically engineered to express the human GnRHR, which activity can be measured by calcium signaling. A compound/drug can activate (agonist) GnRHR that can be monitored by levels of intracellular calcium.
GnRHR-HEK293 cells developed by Codex Corp contain human GnRHR reporter gene, which was stably integrated into HEK 293 cells. The compound activation can be detected by fluorescence intensity via calcium flux assay. This cell line has been used to screen the Tox21 10K compound library to identify GnRHR agonists.
GnRHR-Hek293 cells were dispensed at 1500cells/4uL/well in 1536-well black wall/clear bottom plates using a multidrop dispenser. After the assay plates were incubated at a 37 C/5% CO2 incubator for 18 hours, 4 uL of Calcium Dye Solution was added to each well. The plates were incubated at 37 C for 1 hour. For agonist mode, 23 nL of compounds dissolved in DMSO, positive controls or DMSO only was transferred to the assay plate by a pin tool station. The fluorescence intensity in the plates was measured using FDSS 7000EX kinetic plate reader with a filter set of Ex/Em=480/540 for 3 min at 1 sec intervals. Each test compound was measured at 15 concentrations and in triplicates.
Potency is the fitted concentration of half-maximal effect.

Chain of Gonadotropin-releasing hormone receptor (Homo sapiens) (P30968 whole entry, looked up): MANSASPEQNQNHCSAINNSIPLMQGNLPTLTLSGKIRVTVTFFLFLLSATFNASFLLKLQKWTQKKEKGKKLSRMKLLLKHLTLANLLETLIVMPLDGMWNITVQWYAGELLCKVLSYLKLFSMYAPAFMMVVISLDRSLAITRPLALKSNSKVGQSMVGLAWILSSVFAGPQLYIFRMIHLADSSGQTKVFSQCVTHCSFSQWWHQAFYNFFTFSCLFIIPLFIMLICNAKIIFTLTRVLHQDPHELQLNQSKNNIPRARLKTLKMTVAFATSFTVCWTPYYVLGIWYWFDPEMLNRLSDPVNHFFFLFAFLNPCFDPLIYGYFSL

| SMILES | Potency |
| --- | --- |
| C=CC(=O)OCCC(=O)O | inactive |
| CC1=CC[C@H]2C[C@@H]1C2(C)C | inactive |
| CC(C)[C@@H]1CC[C@@H](C)C[C@H]1O | inactive |
| COc1ccc(C(Cl)=C(c2ccc(OC)cc2)c2ccc(OC)cc2)cc1 | inactive |
| COc1cc([C@H]2Oc3cc([C@H]4Oc5cc(O)cc(O)c5C(=O)[C@@H]4O)ccc3O[C@@H]2CO)ccc1O | inactive |
| CCCNC(=O)NS(=O)(=O)c1ccc(Cl)cc1 | inactive |
| CC(C)=CCO | inactive |
| COc1ccc(C(=O)c2ccccc2)c(O)c1 | inactive |
| CC(=O)OCC(COC(C)=O)OC(C)=O | inactive |
| NC(=O)c1cccnc1 | inactive |
| CC1(C)NC(=O)NC1=O | inactive |
| C=C(C)C(=O)OCCCCCC | inactive |
| Oc1ccc(O)cc1 | inactive |
| Cc1ccc(N)c([N+](=O)[O-])c1 | inactive |
| O=C1CCc2ccccc2O1 | inactive |
| CCCCCCC(C)(C)S | inactive |
| CC(=O)Oc1c(C)c(C)c2c(c1C)CC[C@@](C)(CCC[C@H](C)CCC[C@H](C)CCCC(C)C)O2 | inactive |
| O=C1O[C@H](CO)[C@@H](O)[C@H](O)[C@H]1O | inactive |
| Nc1ccc(O)c(C(=O)O)c1 | inactive |
| NC(=O)/N=N/C(N)=O | inactive |

| SMILES | Potency |
| --- | --- |
| C#C[C@]1(O)CC[C@H]2[C@@H]3CCC4=CC(=O)CC[C@@H]4[C@H]3CC[C@@]21CC | inactive |
| C=C(C)C(=O)OCC(CC)(COC(=O)C(=C)C)COC(=O)C(=C)C | inactive |
| CC(=O)Nc1ccc(C(=O)CCl)cc1 | inactive |
| Cc1cccc(C)c1 | inactive |
| c1cnc2c(c1)ccc1cccnc12 | inactive |
| Clc1ccc(Sc2cc(Cl)c(Cl)cc2Cl)cc1 | inactive |
| Cc1cccc2ccccc12 | inactive |
| CCCCC(CC)C(=O)O (stereo not given) | inactive |
| CCOc1ccc(NC(=O)CC(C)O)cc1 (stereo not given) | inactive |
| C=C(C)C(=O)OCC(C)O (stereo not given) | inactive |
| C[C@]12C[C@H](O)[C@H]3[C@@H](CCC4=CC(=O)CC[C@@]43C)[C@@H]1CC[C@@H]2C(=O)CO | inactive |
| CC(=O)OCCOC(C)=O | inactive |
| CC(=O)CCC=C(C)C | inactive |
| CNC(=S)N(C)C | inactive |
| CN(C)Cc1cc(CN(C)C)c(O)c(CN(C)C)c1 | inactive |
| CC1(C)O[C@@H]2C[C@H]3[C@@H]4CCC5=CC(=O)C=C[C@]5(C)[C@@]4(F)[C@@H](O)C[C@]3(C)[C@]2(C(=O)CO)O1 | inactive |
| O=S(=O)(O)c1ccc(O)cc1 | inactive |
| Brc1ccc(Br)c(Br)c1 | inactive |
| CCCCCC/C=C/CCCCCCCC(=O)O | inactive |
| CCN=c1cc2oc3cc(NCC)c(C)cc3c(-c3ccccc3C(=O)OCC)c-2cc1C | 12.3 µM (active) and 7.76 µM (active) |
